{
  "source": "PubChem BioAssay AID1259421",
  "about": "(Broad Institute, 2018)",
  "note": "Where “and” joins values, the source holds several entries; their conditions need not be identical. Equal entries are not always repeated. Among all 6,400 compounds or so, about 610 (9.5%) were called active. Rule as the data show it: active = activity change below about -70%; inconclusive = no clear call, values can overlap the other calls; inactive = above that. The sample as a whole holds a higher share of actives than the screen did. More than one record can exist for a structure, and the calls need not agree.",
  "data": [
    {"assay": "Toxoplasma gondii ME49Luc growth in HeLa cells, luciferase, no IFN-y, primary screen (AID 1259421)", "conditions": "T. gondii ME49Luc in HeLa, 72 h, stronger effect = lower value, concentration not given here", "values": [
      {"smiles": "Cc1noc(-c2ccc(CSCCC(=O)O)cc2)c1NC(=O)OC(C)c1ccccc1Cl", "note": "(configuration not stated)", "activity change, negative = inhibition": "13.3% (inactive)"},
      {"smiles": "O=[N+]([O-])c1cn2c(n1)OC[C@@H](OCc1ccc(OC(F)(F)F)cc1)C2", "activity change, negative = inhibition": "-78.6% (active)"},
      {"smiles": "O=c1cc(N2CCNCC2)oc2c(-c3ccccc3)cccc12", "activity change, negative = inhibition": "-75.1% (active) and -94.2% (active)"},
      {"smiles": "COC(=O)C[C@H]1C(C)(C)[C@@H](OC(C)=O)[C@@H]2CC3=C4CC(=O)O[C@@H](c5ccoc5)[C@]4(C)CCC3[C@@]1(C)C2=O", "note": "(some centres not stated)", "activity change, negative = inhibition": "13.2% (inactive)"},
      {"smiles": "CC(C)C[C@H](NC(=O)[C@H](Cc1ccccc1)NC(=O)c1cnccn1)B(O)O", "activity change, negative = inhibition": "-73.2% (active) and -72% (active)"},
      {"smiles": "NC(=O)Nc1cc(-c2cccc(F)c2)sc1C(=O)N[C@H]1CCCNC1", "activity change, negative = inhibition": "-74.8% (active) and -87.7% (active)"},
      {"smiles": "COc1ccc(C[C@H](N)C(=O)N[C@@H]2[C@@H](CO)OC(n3cnc4c(N(C)C)ncnc43)[C@@H]2O)cc1", "note": "(some centres not stated)", "activity change, negative = inhibition": "-80.4% (active) and -91% (active)"},
      {"smiles": "CN1CC(C(=O)NC2(C)OC3(O)C4CCCN4C(=O)C(Cc4ccccc4)N3C2=O)CC2c3cccc4[nH]cc(c34)CC21", "note": "(configuration not stated)", "activity change, negative = inhibition": "-10.4% (inactive)"},
      {"smiles": "NC(=O)CC[C@H](NC(=O)Cc1ccccc1)C(=O)O", "activity change, negative = inhibition": "16.1% (inactive)"},
      {"smiles": "CCCCCCCCCCCC[N+](C)(C)CCOc1ccccc1", "activity change, negative = inhibition": "14.1% (inactive)"},
      {"smiles": "O=c1cc(-c2ccccc2)oc2cccc(O)c12", "activity change, negative = inhibition": "21.2% (inactive)"},
      {"smiles": "N[C@@H](CCC(=O)N[C@@H](CS[NH2+][O-])C(=O)NCC(=O)O)C(=O)O", "activity change, negative = inhibition": "15.6% (inactive)"},
      {"smiles": "COc1cc2nccc(Oc3ccc(NC(=O)C4(C(=O)Nc5ccc(F)cc5)CC4)cc3)c2cc1OC", "activity change, negative = inhibition": "-93.3% (active)"},
      {"smiles": "O=C(N[C@@H]1CC[C@@H](c2cccc(F)c2F)CN(CC(F)(F)F)C1=O)N1CCC(n2c(=O)[nH]c3ncccc32)CC1", "activity change, negative = inhibition": "5.74% (inactive)"},
      {"smiles": "O=C(Nc1ccc([N+](=O)[O-])cc1O)Nc1ccccc1Br", "activity change, negative = inhibition": "-48.5% (inactive) and -4.88% (inactive)"},
      {"smiles": "CC(C)C[C@H](NC(=O)[C@@H](Cc1c[nH]c2ccccc12)NC(=O)[C@H](Cc1ccc(O)cc1)NC(=O)[C@H](CO)NC(=O)[C@H](Cc1c[nH]c2ccccc12)NC(=O)[C@H](Cc1cnc[nH]1)NC(=O)[C@@H]1CCC(=O)N1)C(=O)N[C@@H](CCCN=C(N)N)C(=O)N1CCC[C@H]1C(=O)NCC(N)=O", "activity change, negative = inhibition": "-22.2% (inactive)"},
      {"smiles": "C[C@@H]1COC(Nc2ccc3ncnc(Nc4ccc(OCc5nccs5)c(Cl)c4)c3c2)=N1", "activity change, negative = inhibition": "-65.9% (inactive)"},
      {"smiles": "CC(C)(C)C1CCC(CC2C(=O)C(=O)c3ccccc3C2=O)CC1", "note": "(configuration not stated)", "activity change, negative = inhibition": "-75.1% (active)"},
      {"smiles": "CNc1cc(OC)c(C(=O)NC2CCN(Cc3ccccc3)C2C)cc1Cl", "note": "(configuration not stated)", "activity change, negative = inhibition": "3.06% (inactive)"},
      {"smiles": "O=C(O)[C@H](O)[C@@H](O)[C@H](O[C@@H]1O[C@H](CO)[C@H](O)[C@H](O)[C@H]1O)[C@H](O)CO", "activity change, negative = inhibition": "11.1% (inactive)"},
      {"smiles": "COc1c(-c2coc3cc4c(cc3c2=O)CC(OC(C)=O)C(C)(C)O4)ccc2c1C=CC(C)(C)O2", "note": "(configuration not stated)", "activity change, negative = inhibition": "-72.4% (active)"},
      {"smiles": "COc1ccc(CCN(C)CCCC(C#N)(c2cc(OC)c(OC)c(OC)c2)C(C)C)cc1OC", "note": "(configuration not stated)", "activity change, negative = inhibition": "41.7% (inactive)"},
      {"smiles": "CCc1ccc(C(=O)C(C)CN2CCCCC2)cc1", "note": "(configuration not stated)", "activity change, negative = inhibition": "8.8% (inactive) and 14.4% (inactive)"},
      {"smiles": "Nc1nc(-c2ccc(Cl)c(Cl)c2)c(-c2ccncc2)s1", "activity change, negative = inhibition": "-9.5% (inactive)"},
      {"smiles": "CC/C=C\\C/C=C\\C/C=C\\C/C=C\\C/C=C\\C/C=C\\CCC(=O)OCC", "activity change, negative = inhibition": "4.98% (inactive)"},
      {"smiles": "COc1ccc2c3c1OC1CC(O)C=CC31CCN(C)C2", "note": "(configuration not stated)", "activity change, negative = inhibition": "4.76% (inactive)"},
      {"smiles": "Cc1[nH]c(=O)c(C#N)cc1-c1ccncc1", "activity change, negative = inhibition": "46.4% (inactive) and 9.05% (inactive)"},
      {"smiles": "CC(C)(C)[C@@]1(O)CCN2C[C@@H]3c4ccccc4CCc4cccc(c43)[C@H]2C1", "activity change, negative = inhibition": "13.9% (inactive)"},
      {"smiles": "CC(=O)N1CCN(CCOc2ccc(C3CCN(C4=Nn5c(nnc5C(F)(F)F)CC4)CC3)cc2)CC1", "activity change, negative = inhibition": "7.85% (inactive)"},
      {"smiles": "CC1=CC(=O)c2ccccc2C1=O", "activity change, negative = inhibition": "2.88% (inactive) and 20.5% (inactive)"},
      {"smiles": "CCN(CC)CCNC(=O)c1ccc(NC(C)=O)cc1", "activity change, negative = inhibition": "6.42% (inactive) and 2.78% (inactive)"},
      {"smiles": "COc1ccc(C2CC(c3c(O)cc(C)oc3=O)=NCCS2)c(OC)c1", "note": "(configuration not stated)", "activity change, negative = inhibition": "10.3% (inactive)"},
      {"smiles": "Nc1nccc2c1ncn2[C@@H]1C=C(CO)[C@@H](O)[C@H]1O", "activity change, negative = inhibition": "-74.6% (active) and -68.5% (inactive)"},
      {"smiles": "N#C/C(=C(/N)Sc1ccc(N)cc1)c1ccccc1C(F)(F)F", "activity change, negative = inhibition": "7.26% (inactive)"},
      {"smiles": "CNC(=O)c1ccc(C)c(-n2c(C)cc(OCc3ccc(F)cc3F)c(Br)c2=O)c1", "activity change, negative = inhibition": "9.8% (inactive)"},
      {"smiles": "NC(=NCCCCCCN=C(N)/N=C(\\N)Nc1ccc(Cl)cc1)/N=C(\\N)Nc1ccc(Cl)cc1", "activity change, negative = inhibition": "-58% (inactive)"},
      {"smiles": "COc1cc([C@@H]2Oc3c(O)cc([C@H]4Oc5cc(O)cc(O)c5C(=O)[C@@H]4O)cc3[C@H]2CO)ccc1O", "activity change, negative = inhibition": "-10.5% (inactive)"}
    ]}
  ]
}
